# Hits are enriched below; roughly 2.7% of the tested compounds scored in any of these assays.
# Pf gamet viab – inhibitors of late stage P. falciparum gametocyte viability; P. falciparum stage V gametocytes, ATP luminescence, 24 h; inhibition, % at 10.9 µM; actives 0.065% (n = 150,000);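 active = inhibition above the mean plus 3 SD of compounds within the control limits, set per campaign, cut at about 38% in these data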
# eIF4E-4G inh – eIF4E/eIF4G interaction inhibition in translation initiation; inhibition, % at 21.7 µM; P63073+Q04637; actives 0.37% (n = 220,000); TR-FRET eIF4E-eIF4GI(517-606) binding, 2 h;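 active = inhibition above about 30%, limit read from the data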
# Mcl1-Bid inh – disrupts binding of human Mcl-1 to Bid peptide; Q07820; TR-FRET Mcl-1/Bid-Dy647 peptide binding, 1536-well; inhibition, % at 21.7 µM; actives 0.97% (n = 220,000); AID 1021;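 active = compounds that cut the binding signal by more than half at the single screening dose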;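 also: His-tagged Mcl-1 with europium anti-His antibody binding Bid BH3 peptide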
# Mcl1-Noxa inh – Mcl-1/Noxa interaction inhibition | Q07820 | TR-FRET Mcl-1/Noxa peptide binding, 2 h | inhibition, % at 21.7 µM | actives 1.5% (n = 220,000) | AID 1022;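 active = compounds that cut the protein-peptide binding signal by more than 50% relative to plate controls in a single-dose test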;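 also: His-tagged Mcl-1 with rhodamine Noxa BH3 peptide and terbium anti-His antibody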
# Mcl-1 Bim block – inhibitors of Bim-Mcl-1 interaction, human | Bead-based flow cytometry, Bim peptide-Mcl-1 binding | inhibition, % at 10 µM | actives 0.1% (n = 190,000); in the data active = inhibition above about 40%
# 14-3-3 Bad PPI – disrupts binding of bovine 14-3-3 zeta to phospho-Bad peptide; P63103; actives 0.71% (n = 220,000); inhibition, % at 21.7 µM; TR-FRET 14-3-3zeta/Dy647-pBad peptide displacement, 1 h;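 active = inhibition above about 70%, limit read from the data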
# A number is an active result; n = inactive; x = no result given.
SMILES,Pf gamet viab,eIF4E-4G inh,Mcl1-Bid inh,Mcl1-Noxa inh,Mcl-1 Bim block,14-3-3 Bad PPI
CC(C)C1Nc2ccc(C(=O)O)cc2C2C=CCC21 (configuration not stated),n,n,n,n,n,n
N/C(CS(=O)(=O)c1ccc(F)cc1)=N\O,n,n,77.9,n,x,n
CC(/C=N/NC(=O)c1cc(-c2cccn2C)n[nH]1)=C\c1ccccc1,n,n,n,n,x,95
CCC(C)n1c(SCC(=O)/C(C#N)=C(\C)N)nc2ccccc2c1=O (configuration not stated),n,n,n,n,n,n
COc1ccc(C(=O)OC(C)CN2CCN(C)CC2)cc1OC (configuration not stated),x,n,n,n,n,89
CCCc1ccc(OCc2nc(-c3ccc(NC(=O)c4ccco4)cc3)no2)cc1,x,n,60,n,n,n
CCOC(=O)C1CCCN(C(=O)COc2ccccc2O)C1 (configuration not stated),x,n,n,n,n,n
O=C1OC(c2ccccc2)/C(=C(/O)c2ccc(Cl)cc2)C1=O (configuration not stated),x,n,n,n,n,71
CCC(C)n1ncn(-c2ccc(N3CCN(c4ccc(OCC5COC(Cn6cncn6)(c6ccc(Cl)cc6Cl)O5)cc4)CC3)cc2)c1=O (configuration not stated),x,n,n,n,n,n
O=C(O)c1cc(-c2ccco2)nc2cc3ccccc3cc12,n,n,n,n,x,n
O=C(O)c1ccc(CS(=O)(=O)Cc2ccccc2F)o1,n,n,92,n,n,n
COc1cccc(-n2c(SCc3cc(=O)oc4cc(O)c(O)cc34)nc3ccccc3c2=O)c1,n,n,n,100,n,n
Cc1ccc(Nc2cc(C)c3c(O)cccc3n2)cc1C,n,n,n,53.8,x,n
Cc1ccc(/C=N/n2c(-c3cccnc3)n[nH]c2=S)o1,n,n,n,n,x,n
CCCN1CCc2c(sc(NC(=S)NC(=O)c3ccccc3)c2C#N)C1,n,n,n,n,n,90
COc1cc(SC)ccc1C(=O)N1CCN(c2ccccc2)CC1,n,n,n,82.3,n,n
CCCCC(=O)Nc1ccc(C(=O)NNC(=O)CCCOc2ccc(Cl)cc2Cl)cc1,n,n,n,n,n,n
Cn1cccc1CNCc1ccccc1Cl,x,n,n,n,n,n
CC(N=C(NC#N)Nc1ccncc1)C(C)(C)C (configuration not stated),x,n,n,n,n,n
CN1C(=O)NC(NS(=O)(=O)c2ccc(N)cc2)(C(F)(F)F)C1=O (configuration not stated),n,n,n,n,n,n
O=C(/C=C/c1c(Cl)nc2ccccn12)Nc1ccc(F)cc1,n,n,n,n,n,n
Cc1sc2nc(-c3cccnc3)nc(Cl)c2c1-c1ccccc1,x,n,n,n,n,n
O=C(CCC1CCCCC1)NCc1ccc(F)cc1,n,n,n,n,n,n
O=C(CN1C(=O)NC2(CCCC2)C1=O)N1CCc2ccccc2C1,n,n,n,n,n,n
Cc1oc(-c2ccc(Cl)cc2)cc1-c1nn2c(-c3ccoc3C)nnc2s1,x,n,55,89,n,n
SMILES,Pf gamet viab,eIF4E-4G inh,Mcl1-Bid inh,Mcl1-Noxa inh,Mcl-1 Bim block,14-3-3 Bad PPI
Cc1cc(C)cc(N(CC(=O)NCCSCc2ccccc2)S(C)(=O)=O)c1,x,n,n,n,n,n
Cc1ccccc1NC(=O)CN(C)S(=O)(=O)c1cccc2cccnc12,x,n,n,n,n,n
COc1cc(C2=CN(Cc3ccccc3)CCC2=O)cc(OC)c1OC,n,x,x,x,x,x
CC(NCc1ccc2c(c1)OCO2)C(=O)NC1CCCc2ccccc21 (configuration not stated),x,n,69,n,n,n
CCOc1cccc2cc(-c3nnc(NCc4ccco4)s3)c(=O)oc12,x,n,n,64,n,n
COc1cccc(/C=C/C(=O)OCC(=O)Nc2cc(C(F)(F)F)ccc2Cl)c1,n,n,n,n,n,n
Cc1cc(C)c2c(c1)NC(C(=O)O)C1CC=CC21 (configuration not stated),n,x,x,x,x,x
CCCC(=O)OCCNc1cc(Sc2nc3ccccc3[nH]2)c2nonc2c1[N+](=O)[O-],n,n,n,52,n,n
O=[N+]([O-])c1ccc(Cl)c(-c2ccc(/C=N/c3c(-c4ccco4)nc4ccccn34)o2)c1,n,n,55.4,n,n,n
CC1CCN(C(=O)c2ccc3c(Cl)c4c(nc3c2)CCCC4)CC1,n,82,n,n,n,n
COc1ccc(NC(C#N)c2ccccc2OCc2ccccc2)cc1 (configuration not stated),n,n,n,n,n,n
O=C(CCN1CCN(CCO)CC1)Nc1ccc(OCc2ccccc2)cc1,n,n,55,n,n,n
O=[N+]([O-])c1cccc(/C=C/C=N/Nc2nc(N3CCCCC3)nc(N3CCCCC3)n2)c1,n,n,n,n,n,n
c1ccc(CNc2nc(NCc3ccccc3)c3ccccc3n2)cc1,x,n,n,60,x,n
CC(C)(C)OC(=O)N[C@@H](Cc1ccccc1)C(=O)NCC1CCC(C(=O)O)CC1 (some centres not stated),n,n,n,n,x,n
Cc1cccc(NC(=O)CSc2nnc(-c3ccco3)c(-c3ccco3)n2)c1C,x,n,n,95,n,n
Cc1nc(N2CCOCC2)c2oc3ccccc3c2n1,n,n,n,n,n,n
N#Cc1ccsc1NC(=O)CSc1ncn[nH]1,n,n,n,n,n,n
COc1ccc(CC2(CO)CCN(S(=O)(=O)c3sccc3C)CC2)cc1,n,n,n,n,n,n
Cc1[nH]c2ccccc2c1C(=O)C(=O)NCCOc1ccccc1,n,n,n,n,n,n
COc1ccc(N(CC(=O)NCCC2=CCCCC2)S(=O)(=O)c2ccccc2)c(OC)c1,n,n,n,n,n,n
COC(=O)c1[nH]c2ccccc2c1NC(=O)c1ccccc1[N+](=O)[O-],n,n,n,n,93,n
CC(NC(=S)Nc1ccc(Cl)cc1)C(c1ccccc1)N1CCOCC1 (configuration not stated),x,n,n,n,n,70.9
C#CCOCCOCCOCCNc1nc(N2CCN(C(=O)[C@H](C)n3cc(CCCN=C(N)N)nn3)CC2)nc(N2CCN(C(=O)[C@H](C)n3cc(CCCN=C(N)N)nn3)CC2)n1,x,n,n,n,n,n
COc1cccc(NC(=O)CSCc2n[nH]c(=O)[nH]2)c1,x,n,n,n,n,n
SMILES,Pf gamet viab,eIF4E-4G inh,Mcl1-Bid inh,Mcl1-Noxa inh,Mcl-1 Bim block,14-3-3 Bad PPI
CCc1ccc(NC(=O)Cn2cnc3c(=O)n(C)c(=O)n(C)c32)cc1,n,n,n,n,n,n
Cc1cccc(/C=C/c2nc3ccccc3c(=O)[nH]2)c1,n,n,n,n,n,n
NC(=O)c1cnn2c(-c3cccc(C(F)(F)F)c3)ccnc12,n,n,98,n,x,n
Cc1cc(NC(=O)C2CCN(S(=O)(=O)c3cnc[nH]3)CC2)ccc1Br,x,n,n,n,n,n
O=C(CC(=O)NC1CCCCC1)N/N=C/c1ccc(Cl)cc1,x,n,n,n,n,n
CC(=C/c1ccccc1)/C=C1/SC(N2CCOCC2)=NC1=O,x,n,64,n,n,n
COc1cc(C(=O)NC2CC(C)(C)NC(C)(C)C2)cc(OC)c1OC,n,n,n,n,n,n

# Bioassay records deposited in PubChem BioAssay by several laboratories.
